Activity calls are given as the source filed them. The calls were made as follows: active = hit-call score of the fitted dose curve at least 0.9, where 1 is the maximum; inactive = score below 0.9.
Tests used:
[1] = ATG_ISRE_CIS: Attagene CIS-FACTORIAL HepG2 Assay for human Interferon Regulatory Factor 1 (IRF1) binding to an Interferon-Stimulated Response Element (ISRE) (AID 2282948); conditions: HepG2 ISRE cis-reporter (Attagene), mRNA transcription readout; actives raise or lower the signal
How it was run: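 Endogenous transcription factor activity read as reporter transcript abundance via RT-PCR and capillary electrophoresis. HepG2 cells transiently transfected, 24 h chemical exposure. Gain or loss fitted against DMSO baseline.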

[2] = ATG_M_32_CIS: Attagene CIS-FACTORIAL HepG2 Assay for M32 Transcription Factor (Internal Marker) (AID 2282949); conditions: HepG2 Attagene cis-factorial M32 reporter, mRNA; actives raise or lower the signal;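 also: background control marker of the multiplexed CIS panel rather than a real target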
How it was run: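 Using DMSO as baseline, bidirectional curve fits were applied to reporter mRNA signals. These came from transiently transfected HepG2 cells exposed for 24 h, with RNA analysed by RT-PCR, FAM primer extension, HpaI digestion and CE.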

[3] = ATG_M_06_CIS: Attagene CIS-FACTORIAL HepG2 Assay for M06 Transcription Factor (Internal Marker) (AID 2282950); conditions: HepG2 Attagene CIS-FACTORIAL M06 internal marker reporter; actives raise or lower the signal
How it was run: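 Steps: transfect HepG2 with multiplexed cis-element reporter constructs; dose chemical 24 h; extract RNA with DNase treatment; reverse-transcribe, PCR-amplify, 6-FAM label, HpaI digest; separate fragments by capillary electrophoresis. Activity fitted both directions versus DMSO.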

[4] = molecular target: Hepatocyte nuclear factor 6 (Homo sapiens) (UniProt Q9UBC0); assay: ATG_HNF6_CIS: Attagene CIS-FACTORIAL HepG2 Assay for human Hepatocyte Nuclear Factor 6 (HNF6) (AID 2282952); conditions: HepG2 Attagene cis-factorial HNF6 reporter transcription; actives raise or lower the signal
How it was run: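 Activity values derive from bidirectional fitting against DMSO of reporter mRNA levels, measured by capillary electrophoresis of labelled RT-PCR products from HepG2 cells exposed 24 h.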

[5] = ATG_MRE_CIS: Attagene CIS-FACTORIAL HepG2 Assay for human Metal Responsive Element (MRE) (AID 2282954); conditions: HepG2 MRE cis-reporter transcription, Attagene multiplex; actives raise or lower the signal
How it was run: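 RT-PCR/capillary electrophoresis readout of reporter mRNA, 24 h post-dosing, in HepG2 cells transfected with multiplexed cis-regulated reporter constructs. Gain or loss of signal fitted bidirectionally against DMSO baseline.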

[6] = ATG_PBREM_CIS: Attagene CIS-FACTORIAL HepG2 Assay for human Phenobarbital-responsive Enhancer Module (PBREM) (AID 2282955); conditions: HepG2 PBREM cis-reporter, Attagene multiplexed transcription; actives raise or lower the signal
How it was run: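 Transfected liver-derived HepG2 cells exposed 24 h; PBREM reporter transcript quantified via RT-PCR and capillary electrophoresis, with activity in either direction referenced to DMSO.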

[7] = molecular target: Paired box protein Pax-6 (Homo sapiens) (UniProt P26367); assay: ATG_Pax6_CIS: Attagene CIS-FACTORIAL HepG2 Assay for human Paired Box 6 (PAX6) (AID 2282956); conditions: HepG2 CIS-FACTORIAL PAX6 reporter transcription, RNA readout; actives raise or lower the signal
How it was run: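 Read-out is reporter transcript level, measured by RT-PCR with fluorescent primer extension and capillary electrophoresis after 24 h dosing of transfected HepG2 cells. Activity in either direction fitted relative to DMSO control.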

[8] = ATG_PPRE_CIS: Attagene CIS-FACTORIAL HepG2 Assay for human Peroxisome Proliferator-activated Response Element (PPRE) (AID 2282958); conditions: HepG2 PPRE cis-element reporter, Attagene transcription factor profiling; actives raise or lower the signal
How it was run: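 Measured endpoint: PPRE-controlled reporter mRNA, detected by RT-PCR and capillary electrophoresis fluorescence, from transiently transfected HepG2 cells 24 h after dosing. Curves fitted in both directions using DMSO baseline.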

[9] = ATG_RORE_CIS: Attagene CIS-FACTORIAL HepG2 Assay for human RAR-related Orphan Receptor Element (RORE) (AID 2282959); conditions: HepG2 Attagene cis-factorial RORE reporter, mRNA; actives raise or lower the signal
How it was run: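 Transiently transfected HepG2 reporter cells were treated 24 h. Reporter transcripts were detected by RT-PCR and capillary electrophoresis, with bidirectional fitting against DMSO.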

[10] = ATG_Sox_CIS: Attagene CIS-FACTORIAL HepG2 Assay for human SRY-box transcription factor (SOX) (AID 2282960); conditions: HepG2 Attagene cis-factorial SOX reporter, mRNA; actives raise or lower the signal
How it was run: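 Gain- or loss-of-signal endpoint, fitted bidirectionally with DMSO as negative control. Based on reporter mRNA from transfected HepG2 cells harvested 24 h post-treatment and quantified via RT-PCR and capillary electrophoresis.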

[11] = molecular target: Transcription factor Sp1 (Homo sapiens) (UniProt P08047); assay: ATG_Sp1_CIS: Attagene CIS-FACTORIAL HepG2 Assay for human Specificity Protein 1 (Sp1) (AID 2282961); conditions: HepG2 Sp1 cis-reporter transcription, actives raise or lower the signal
How it was run: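 Endpoint reflects endogenous Sp1 transcriptional activity, not an exogenous fusion protein: HepG2 cells with transfected cis-regulated reporters, 24 h dosing, RT-PCR/capillary electrophoresis mRNA read-out, DMSO-normalised bidirectional fit.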

[12] = ATG_SREBP_CIS: Attagene CIS-FACTORIAL HepG2 Assay for human Sterol Regulatory Element Binding (SREBP) (AID 2282962); conditions: HepG2 Attagene cis-factorial SREBP reporter, mRNA; actives raise or lower the signal
How it was run: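 Endogenous SREBP activity read as cis-element-driven reporter transcript in transiently transfected HepG2, 24 h post-dosing; quantified via RT-PCR plus capillary electrophoresis of fluorescent fragments. Gain or loss of signal fitted relative to DMSO baseline.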

[13] = molecular target: Signal transducer and activator of transcription 3 (Homo sapiens) (UniProt P40763); assay: ATG_STAT3_CIS: Attagene CIS-FACTORIAL HepG2 Assay for human Signal Transducer and Activator of Transcription 3 (STAT3) (AID 2282963); conditions: HepG2, Attagene cis-factorial STAT3 reporter transcription; actives raise or lower the signal
How it was run: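 Readout: fluorescent reporter mRNA fragments resolved by capillary electrophoresis. Setup: HepG2 transfected with MRTUs reporting endogenous transcription-factor activity, dosed 24 h. Gain or loss of signal fitted bidirectionally against DMSO control.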

[14] = ATG_TA_CIS: Attagene CIS-FACTORIAL HepG2 Assay for human TA Basal Promoter (AID 2282964); conditions: HepG2 Attagene CIS-factorial TA basal promoter reporter; actives raise or lower the signal
How it was run: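 Steps: transfect HepG2 with MRTUs; dose 24 h; isolate RNA, DNase-treat, reverse-transcribe; PCR and FAM-label reporter cDNA; digest with HpaI 2h at 37 C; run capillary electrophoresis. Activity fitted both directions against DMSO.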

[15] = ATG_TCF_b_cat_CIS: Attagene CIS-FACTORIAL HepG2 Assay for human T-Cell-Factor with beta-catenin (TCF/b-cat) (AID 2282965); conditions: HepG2 TCF/beta-catenin cis-reporter transcription, actives raise or lower the signal
How it was run: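 HepG2, transient MRTU transfection, cis-element-driven reporters (endogenous TFs). 24 h compound exposure. Readout: reporter mRNA by RT-PCR + 6-FAM primer extension, HpaI digest, capillary electrophoresis. Gain/loss fit vs DMSO baseline.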

[16] = molecular target: Hypoxia-inducible factor 1-alpha (Homo sapiens) (UniProt Q16665); assay: ATG_HIF1a_CIS: Attagene CIS-FACTORIAL HepG2 Assay for human Hypoxia Inducible Factor 1 (HIF1A) (AID 2282951); conditions: HepG2 Attagene cis-factorial HIF1a reporter transcription; actives raise or lower the signal
How it was run: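 Dosed 24 h, transfected HepG2 cells yielded total RNA whose reporter transcripts were RT-PCR-amplified and sized by capillary electrophoresis using fluorescent labelling; DMSO defined baseline, with gain and loss of signal both fitted.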

[17] = molecular target: Heat shock factor protein 1 (Homo sapiens) (UniProt Q00613); assay: ATG_HSE_CIS: Attagene CIS-FACTORIAL HepG2 Assay for human Heat Shock Transcription Factor 1 (HSE) (AID 2282953); conditions: HepG2 HSE cis-reporter, Attagene RNA transcription; actives raise or lower the signal
How it was run: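 Cells were transfected with cis-element-driven reporter constructs, dosed for 24 h, then total RNA was reverse-transcribed and reporter cDNA amplified, FAM-labelled and digested with HpaI. Fragments were resolved by capillary electrophoresis; gain or loss was fitted against DMSO.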

[18] = ATG_PXRE_CIS: Attagene CIS-FACTORIAL HepG2 Assay for human Pregnane X Receptor Element (PXRE) (AID 2282957); conditions: HepG2 Attagene CIS-FACTORIAL PXRE reporter, mRNA; actives raise or lower the signal
How it was run: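 Fluorescent capillary electrophoresis of amplified reporter cDNA gave the signal, collected 24 h after dosing HepG2 cells that held transfected cis-element reporter constructs.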

Measured: AC50

Sequence of Paired box protein Pax-6 (Homo sapiens) (P26367 whole entry, looked up): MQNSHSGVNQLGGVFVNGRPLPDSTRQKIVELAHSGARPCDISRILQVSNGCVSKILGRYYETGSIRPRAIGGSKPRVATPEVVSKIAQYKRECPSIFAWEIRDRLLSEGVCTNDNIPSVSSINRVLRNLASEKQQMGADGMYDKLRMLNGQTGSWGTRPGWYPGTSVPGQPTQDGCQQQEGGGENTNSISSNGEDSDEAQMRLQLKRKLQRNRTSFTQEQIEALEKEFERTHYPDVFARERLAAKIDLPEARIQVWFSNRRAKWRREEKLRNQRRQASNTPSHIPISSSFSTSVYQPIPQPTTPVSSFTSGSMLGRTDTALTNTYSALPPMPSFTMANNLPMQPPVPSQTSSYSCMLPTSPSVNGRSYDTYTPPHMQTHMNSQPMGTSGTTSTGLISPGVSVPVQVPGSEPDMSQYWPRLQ
Sequence of Hypoxia-inducible factor 1-alpha (Homo sapiens) (Q16665 whole entry, looked up): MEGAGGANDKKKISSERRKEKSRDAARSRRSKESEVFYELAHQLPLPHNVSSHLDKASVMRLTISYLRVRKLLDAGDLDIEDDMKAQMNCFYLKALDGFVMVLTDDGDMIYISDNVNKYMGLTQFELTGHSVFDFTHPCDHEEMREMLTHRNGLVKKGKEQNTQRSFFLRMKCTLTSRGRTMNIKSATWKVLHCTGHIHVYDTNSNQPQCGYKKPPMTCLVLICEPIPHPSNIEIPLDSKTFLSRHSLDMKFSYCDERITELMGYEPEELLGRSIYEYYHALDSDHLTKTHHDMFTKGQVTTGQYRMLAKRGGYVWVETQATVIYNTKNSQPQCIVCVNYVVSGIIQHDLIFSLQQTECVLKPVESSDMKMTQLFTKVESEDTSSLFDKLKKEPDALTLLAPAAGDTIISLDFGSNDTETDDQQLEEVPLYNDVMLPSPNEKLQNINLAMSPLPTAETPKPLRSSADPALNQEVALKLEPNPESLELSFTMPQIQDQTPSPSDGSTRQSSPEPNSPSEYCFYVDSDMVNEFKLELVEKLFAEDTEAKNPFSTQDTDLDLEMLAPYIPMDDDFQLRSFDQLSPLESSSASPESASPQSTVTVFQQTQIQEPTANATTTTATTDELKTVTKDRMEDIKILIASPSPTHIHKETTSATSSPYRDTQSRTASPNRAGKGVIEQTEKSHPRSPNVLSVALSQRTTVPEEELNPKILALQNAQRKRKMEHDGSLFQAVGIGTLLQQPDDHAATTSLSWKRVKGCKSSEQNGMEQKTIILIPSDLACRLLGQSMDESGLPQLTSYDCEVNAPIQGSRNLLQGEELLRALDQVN
Sequence of Signal transducer and activator of transcription 3 (Homo sapiens) (P40763 whole entry, looked up, the tested form may be a part): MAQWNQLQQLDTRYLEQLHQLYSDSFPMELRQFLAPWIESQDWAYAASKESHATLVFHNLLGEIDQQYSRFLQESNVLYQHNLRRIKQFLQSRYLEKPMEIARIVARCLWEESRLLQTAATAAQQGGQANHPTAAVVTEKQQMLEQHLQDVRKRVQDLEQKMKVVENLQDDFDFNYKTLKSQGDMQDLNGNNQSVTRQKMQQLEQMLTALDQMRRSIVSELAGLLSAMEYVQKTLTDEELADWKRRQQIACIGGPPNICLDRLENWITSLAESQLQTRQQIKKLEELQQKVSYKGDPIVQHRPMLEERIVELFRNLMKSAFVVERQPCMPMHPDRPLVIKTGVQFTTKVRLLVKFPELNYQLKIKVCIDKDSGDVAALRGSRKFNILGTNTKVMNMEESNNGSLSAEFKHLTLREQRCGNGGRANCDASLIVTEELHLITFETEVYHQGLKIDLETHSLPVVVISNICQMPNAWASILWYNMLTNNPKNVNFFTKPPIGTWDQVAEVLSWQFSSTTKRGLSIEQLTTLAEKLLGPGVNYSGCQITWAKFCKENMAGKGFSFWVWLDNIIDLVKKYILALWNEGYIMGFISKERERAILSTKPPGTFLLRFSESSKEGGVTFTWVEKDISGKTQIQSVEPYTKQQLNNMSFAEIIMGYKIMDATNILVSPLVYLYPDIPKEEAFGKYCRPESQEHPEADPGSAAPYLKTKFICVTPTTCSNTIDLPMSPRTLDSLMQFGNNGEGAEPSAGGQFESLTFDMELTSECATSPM
Sequence of Heat shock factor protein 1 (Homo sapiens) (Q00613 whole entry, looked up, the tested form may be a part): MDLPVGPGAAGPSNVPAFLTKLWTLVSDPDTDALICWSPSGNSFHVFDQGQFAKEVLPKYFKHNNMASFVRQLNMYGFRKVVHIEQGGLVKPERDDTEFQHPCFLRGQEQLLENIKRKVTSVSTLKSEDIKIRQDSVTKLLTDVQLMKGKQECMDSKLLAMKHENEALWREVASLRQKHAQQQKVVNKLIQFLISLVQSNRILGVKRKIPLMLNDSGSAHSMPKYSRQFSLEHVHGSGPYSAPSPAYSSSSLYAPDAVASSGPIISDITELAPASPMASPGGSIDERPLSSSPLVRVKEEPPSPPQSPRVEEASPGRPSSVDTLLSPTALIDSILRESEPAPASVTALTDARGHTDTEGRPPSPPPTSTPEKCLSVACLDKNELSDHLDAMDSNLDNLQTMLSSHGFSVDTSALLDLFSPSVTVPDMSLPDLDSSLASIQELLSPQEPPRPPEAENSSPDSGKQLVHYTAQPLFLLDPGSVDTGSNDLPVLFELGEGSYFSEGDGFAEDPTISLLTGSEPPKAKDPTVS
Sequence of Hepatocyte nuclear factor 6 (Homo sapiens) (Q9UBC0 whole entry, looked up): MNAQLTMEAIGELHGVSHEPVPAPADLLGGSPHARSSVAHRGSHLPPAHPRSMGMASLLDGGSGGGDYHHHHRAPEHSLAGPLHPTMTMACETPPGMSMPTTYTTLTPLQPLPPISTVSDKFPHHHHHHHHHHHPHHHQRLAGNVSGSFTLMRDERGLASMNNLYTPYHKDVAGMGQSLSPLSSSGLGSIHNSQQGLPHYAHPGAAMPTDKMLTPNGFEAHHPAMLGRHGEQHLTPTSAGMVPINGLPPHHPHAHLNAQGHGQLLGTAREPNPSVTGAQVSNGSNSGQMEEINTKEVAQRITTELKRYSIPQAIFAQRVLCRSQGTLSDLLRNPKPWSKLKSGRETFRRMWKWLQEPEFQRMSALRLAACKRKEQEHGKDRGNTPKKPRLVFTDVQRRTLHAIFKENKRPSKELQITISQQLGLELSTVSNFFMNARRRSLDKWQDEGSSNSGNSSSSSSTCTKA
Sequence of Transcription factor Sp1 (Homo sapiens) (P08047 whole entry, looked up, the tested form may be a part): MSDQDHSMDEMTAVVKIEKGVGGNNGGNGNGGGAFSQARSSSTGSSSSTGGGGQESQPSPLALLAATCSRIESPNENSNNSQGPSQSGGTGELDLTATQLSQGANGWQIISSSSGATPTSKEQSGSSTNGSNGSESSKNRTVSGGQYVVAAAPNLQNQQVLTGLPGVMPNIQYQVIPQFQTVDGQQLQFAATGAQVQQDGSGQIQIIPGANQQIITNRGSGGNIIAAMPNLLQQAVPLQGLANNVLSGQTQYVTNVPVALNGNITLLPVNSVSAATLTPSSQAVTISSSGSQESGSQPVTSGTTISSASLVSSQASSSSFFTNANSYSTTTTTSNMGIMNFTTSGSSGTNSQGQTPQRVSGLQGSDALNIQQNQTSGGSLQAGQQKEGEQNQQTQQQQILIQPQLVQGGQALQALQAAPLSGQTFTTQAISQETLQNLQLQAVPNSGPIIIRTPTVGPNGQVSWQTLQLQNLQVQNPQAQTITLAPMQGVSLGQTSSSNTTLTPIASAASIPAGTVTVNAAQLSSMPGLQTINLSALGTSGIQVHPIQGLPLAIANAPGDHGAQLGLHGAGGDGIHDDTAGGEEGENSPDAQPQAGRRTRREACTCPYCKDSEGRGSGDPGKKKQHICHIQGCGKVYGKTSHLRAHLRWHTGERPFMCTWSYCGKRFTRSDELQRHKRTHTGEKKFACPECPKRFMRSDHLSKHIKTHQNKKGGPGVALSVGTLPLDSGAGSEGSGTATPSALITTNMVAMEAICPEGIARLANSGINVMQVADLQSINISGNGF

C=C[Si](OC(C)=O)(OC(C)=O)OC(C)=O
not listed: [16] | [17] | [18]
inactive: all other assays above

Cc1cccc(C(=O)O)c1
not listed: [5]
inactive: all other assays above

CC(C)(C)C(=O)CCc1ccc(Cl)cc1
active: [18] 9.79 µM
not listed: [1] | [5]
inactive: all other assays above

C[Si](C)O[Si](C)(C)O[Si](C)(C)O[Si](C)C
active: [18] 17 µM
not listed: [1] | [6] | [8] | [14]
inactive: all other assays above

COC(=O)c1ccc2cc(C(=O)OC)ccc2c1
not listed: [2] | [6]
inactive: all other assays above

CC1=CC[C@H](C(C)C)C=C1
active: [5] 66.3 µM | [18] 1.98 µM
not listed: [4] | [8] | [9] | [10] | [15]
inactive: all other assays above

Cc1ccccc1C
active: [18] 36.5 µM
not listed: [6] | [14] | [16]
inactive: all other assays above

CCCCC/C=C\C/C=C\CCCCCCCC(=O)OC
active: [1] 80.7 µM | [17] 153 µM | [7] 73.3 µM | [18] 5.54 µM | [14] 100 µM
not listed: [16]
inactive: all other assays above

Cc1cc(C)c(C)c(O)c1
active: [18] 42.3 µM
not listed: [1] | [2] | [4]
inactive: all other assays above

N#CCc1ccc(Cl)cc1Cl
active: [18] 61.8 µM
not listed: [2]
inactive: all other assays above

CCN(Cc1cccc(S(=O)(=O)O)c1)c1ccc(C(=C2C=CC(=[N+](CC)Cc3cccc(S(=O)(=O)[O-])c3)C=C2)c2ccccc2)cc1
active: [17] 83 µM | [18] 20.6 µM
not listed: [9]
inactive: all other assays above

O=C1CCCC1
active: [18] 62.7 µM
not listed: [6] | [8]
inactive: all other assays above

C=C(C)[C@H]1CC=C(C)CC1
active: [18] 51 µM
not listed: [8] | [9] | [11]
inactive: all other assays above

Source: PubChem BioAssay (EPA / NIEHS)
